From PubChem BioAssay (EPA / NIEHS)
Activity calls are given as the source filed them. How the source made its calls: active means hit-call score of the fitted dose curve at least 0.9, where 1 is the maximum; inactive means score below 0.9.

Legend:
Conditions in all cases: mRNA level, 48 h; actives raise or lower the signal
[1] = read-out: Cytochrome P450 (CYP24A1), CYP24A1 (gene 1591); experiment: LTEA_HepaRG_CYP24A1: Life Technologies and Expression Analysis (LTEA) Assay for Cytochrome P450 (CYP24A1) using HepaRG (AID 2283478)
Method in brief: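 mRNA of CYP24A1 quantified by TaqMan qRT-PCR (ACTB/GAPDH/POLR2A normalization) after 48 h chemical exposure of HepaRG cells, top concentration 100 uM, half-log steps, 0.5% DMSO vehicle, duplicates. Curves fitted bidirectionally against DMSO baseline.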

[2] = read-out: Cytochrome P450 (CYP1A2), CYP1A2 (gene 1544); experiment: LTEA_HepaRG_CYP1A2: Life Technologies and Expression Analysis (LTEA) Assay for Cytochrome P450 (CYP1A2) using HepaRG (AID 2283479)
Method in brief: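 CYP1A2 transcript measured by TaqMan qRT-PCR against three housekeeping genes after 48-hour chemical exposure of HepaRG cells. Eight-point half-log series topping at 100 uM in 0.5% DMSO, duplicates; gain or loss fitted relative to vehicle.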

[3] = read-out: cysteine-aspartic acid protease (CASP8), CASP8 (gene 841); experiment: LTEA_HepaRG_CASP8: Life Technologies and Expression Analysis (LTEA) Assay for cysteine-aspartic acid protease (CASP8) using HepaRG (AID 2283480)
Method in brief: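 CASP8 transcript measured by TaqMan qRT-PCR with ACTB/GAPDH/POLR2A normalization, after 48 h chemical exposure of HepaRG cells in serum-free induction medium. Eight concentrations, top 100 uM, half-log steps, 0.5% DMSO vehicle; fits in both directions versus DMSO.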

[4] = read-out: Cytochrome P450 (CYP2B6), CYP2B6 (gene 1555); experiment: LTEA_HepaRG_CYP2B6: Life Technologies and Expression Analysis (LTEA) Assay for Cytochrome P450 (CYP2B6) using HepaRG (AID 2283481)
Method in brief: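 CYP2B6 transcript level quantified by qRT-PCR against three housekeeping genes, fitted bidirectionally relative to DMSO. HepaRG cultures received chemicals for 48 h, 8-point half-log series from 100 uM in 0.5% DMSO, duplicate wells, serum-free induction medium.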

[5] = read-out: Cytochrome P450 2C19 (Homo sapiens) (UniProt P33261); experiment: LTEA_HepaRG_CYP2C19: Life Technologies and Expression Analysis (LTEA) Assay for CYP2C19 using HepaRG (AID 2283482)
Method in brief: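 CYP2C19 transcript levels by qRT-PCR, normalized to three housekeeping genes, in HepaRG cells after 48 h chemical exposure. Eight-point half-log series topping at 100 uM, 0.5% DMSO vehicle. Increases and decreases both fitted against DMSO.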

CYP2C8 (gene 1558) = experiment: LTEA_HepaRG_CYP2C8: Life Technologies and Expression Analysis (LTEA) Assay for CYP2C8 using HepaRG (AID 2283483)
Method in brief: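 CYP2C8 expression measured by TaqMan qRT-PCR and normalized to three housekeeping genes. HepaRG cultures were treated for 48 h with an eight-point half-log series topping at 100 uM, vehicle 0.5% DMSO, duplicates; fitted both directions against DMSO.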

CYP2C9 (gene 1559) = experiment: LTEA_HepaRG_CYP2C9: Life Technologies and Expression Analysis (LTEA) Assay for CYP2C9 using HepaRG (AID 2283484)
Method in brief: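 CYP2C9 transcript level, quantified by TaqMan qRT-PCR against three housekeeping genes, was fitted bidirectionally relative to 0.5% DMSO. HepaRG cultures were treated 48 h, in duplicate, at eight half-log concentrations topping at 100 uM.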

CYP2E1 (gene 1571) = experiment: LTEA_HepaRG_CYP2E1: Life Technologies and Expression Analysis (LTEA) Assay for CYP2E1 using HepaRG (AID 2283485)
Method in brief: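 Readout is qRT-PCR of CYP2E1 mRNA, normalized to three housekeeping genes and fitted bidirectionally against 0.5% DMSO. HepaRG cells were dosed 48 h at eight concentrations, highest 100 uM with half-log dilutions.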

CYP4A11 (gene 1579) = experiment: LTEA_HepaRG_CYP4A11: Life Technologies and Expression Analysis (LTEA) Assay for CYP4A11 using HepaRG (AID 2283486)
Method in brief: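 Readout is CYP4A11 transcript level by qRT-PCR, normalized to three housekeeping genes and fitted bidirectionally against 0.5% DMSO. Human HepaRG cells were treated 48 h, in duplicate, with an 8-point half-log series topping at 100 uM.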

[6] = read-out: Cytochrome P450 3A4 (Homo sapiens) (UniProt P08684); experiment: LTEA_HepaRG_CYP3A4: Life Technologies and Expression Analysis (LTEA) Assay for CYP3A4 using HepaRG (AID 2283487)
Method in brief: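 Differentiated HepaRG cells in serum-free induction medium exposed in duplicate for 48 h to 8 half-log concentrations up to 100 uM in 0.5% DMSO. CYP3A4 mRNA measured by qRT-PCR normalized to ACTB, GAPDH and POLR2A; bidirectional fit versus DMSO.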

[7] = read-out: DNA damage-inducible transcript 3 (DDIT3), DDIT3 (gene 1649); experiment: LTEA_HepaRG_DDIT3: Life Technologies and Expression Analysis (LTEA) Assay for DNA damage-inducible transcript 3 (DDIT3) using HepaRG (AID 2283488)
Method in brief: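 Cells are human HepaRG liver cells treated for 48 h with eight half-log concentrations up to 100 uM in 0.5% DMSO. Transcript levels come from qRT-PCR normalized to three housekeeping genes, with activity fitted in both directions relative to vehicle.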

[8] = read-out: Early growth response protein 1 (EGR1) transcription factor, EGR1 (gene 1958); experiment: LTEA_HepaRG_EGR1: Life Technologies and Expression Analysis (LTEA) Assay for Early growth response protein 1 (EGR1) transcription factor using HepaRG (AID 2283490)
Method in brief: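 EGR1 transcript levels quantified by qRT-PCR (Fluidigm arrays) against three housekeeping genes after 48 h chemical exposure of HepaRG cells. Eight-point half-log series topping at 100 uM, 0.5% DMSO vehicle, analyzed for gain or loss.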

[9] = read-out: Ezrin (EZR), EZR (gene 7430); experiment: LTEA_HepaRG_EZR: Life Technologies and Expression Analysis (LTEA) Assay for Ezrin (EZR) using HepaRG (AID 2283491)
Method in brief: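 Differentiated human HepaRG cells, 48 h after plating, were exposed in serum-free induction medium for 48 hours to eight half-log concentrations up to 100 uM in 0.5% DMSO. EZR mRNA was measured by TaqMan qRT-PCR, normalized to ACTB, GAPDH and POLR2A, and fitted bidirectionally against DMSO.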

[10] = read-out: Cytochrome P450 3A7 (Homo sapiens) (UniProt P24462); experiment: LTEA_HepaRG_CYP3A7: Life Technologies and Expression Analysis (LTEA) Assay for CYP3A7 using HepaRG (AID 2283492)
Method in brief: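 CYP3A7 transcript measured by qRT-PCR (ACTB, GAPDH, POLR2A normalization) after 48 h chemical exposure of HepaRG cells in duplicate. Eight half-log concentrations, maximum 100 uM, 0.5% DMSO vehicle; bidirectional curve fitting against DMSO baseline.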

CYP3A5 (gene 1577) = experiment: LTEA_HepaRG_CYP3A5: Life Technologies and Expression Analysis (LTEA) Assay for CYP3A5 using HepaRG (AID 2283493)
Method in brief: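 Human HepaRG hepatic cells receive 48 h chemical treatment at eight concentrations (half-log steps from 100 uM) in 0.5% DMSO. Expression of CYP3A5 is quantified by Fluidigm qRT-PCR and normalized to three reference genes.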

[11] = read-out: Fatty Acid-Binding Protein 1 (FABP1), FABP1 (gene 2168); experiment: LTEA_HepaRG_FABP1: Life Technologies and Expression Analysis (LTEA) Assay for Fatty Acid-Binding Protein 1 (FABP1) using HepaRG (AID 2283494)
Method in brief: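 FABP1 expression by TaqMan qRT-PCR, normalised to three housekeeping genes, in HepaRG cells after 48 h chemical treatment. Eight-point half-log series topping at 100 uM in 0.5% DMSO, duplicates; gain or loss fitted relative to vehicle.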

[12] = read-out: Cytochrome P450 7A1 (Homo sapiens) (UniProt P22680); experiment: LTEA_HepaRG_CYP7A1: Life Technologies and Expression Analysis (LTEA) Assay for Cytochrome P450 7A1 (CYP7A1) using HepaRG (AID 2283496)
Method in brief: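 HepaRG, 48 h exposure, 8-pt half-log series from 100 uM, 0.5% DMSO vehicle, duplicates. Readout: TaqMan qRT-PCR mRNA vs three housekeeping genes; bidirectional curve fit against DMSO baseline.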

[13] = read-out: Glutathione S-Transferase (GSTA2), GSTA2 (gene 2939); experiment: LTEA_HepaRG_GSTA2: Life Technologies and Expression Analysis (LTEA) Assay for Glutathione S-Transferase (GSTA2) using HepaRG (AID 2283497)
Method in brief: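 GSTA2 transcript levels came from Fluidigm TaqMan qRT-PCR normalized to three housekeeping genes, fitted in both directions against DMSO. HepaRG cultures received chemicals for 48 h in serum-free induction medium (0.5% DMSO), 8 half-log concentrations up to 100 uM, duplicate.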

[14] = read-out: Pro-epidermal growth factor (Homo sapiens) (UniProt P01133); experiment: LTEA_HepaRG_EGF: Life Technologies and Expression Analysis (LTEA) Assay for Epidermal growth factor (EGF) using HepaRG (AID 2283489)
Method in brief: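 EGF transcript measured by Fluidigm TaqMan qRT-PCR with three housekeeping genes for normalization, 48 h after dosing HepaRG cultures in duplicate (top 100 uM, half-log steps, 0.5% DMSO vehicle). Gain or loss relative to DMSO fitted.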

[15] = read-out: Cytochrome P450 4A22 (Homo sapiens) (UniProt Q5TCH4); experiment: LTEA_HepaRG_CYP4A22: Life Technologies and Expression Analysis (LTEA) Assay for Cytochrome P450 4A22 (CYP4A22) using HepaRG (AID 2283495)
Method in brief: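 Gene expression measured by qRT-PCR against three housekeeping genes (ACTB, GAPDH, POLR2A), with gain or loss fitted relative to 0.5% DMSO vehicle. HepaRG cultures received 48 h chemical treatment, top concentration 100 uM, half-log steps, duplicate wells.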

Measured: AC50

Sequence of Cytochrome P450 2C19 (Homo sapiens) (P33261 whole entry, looked up): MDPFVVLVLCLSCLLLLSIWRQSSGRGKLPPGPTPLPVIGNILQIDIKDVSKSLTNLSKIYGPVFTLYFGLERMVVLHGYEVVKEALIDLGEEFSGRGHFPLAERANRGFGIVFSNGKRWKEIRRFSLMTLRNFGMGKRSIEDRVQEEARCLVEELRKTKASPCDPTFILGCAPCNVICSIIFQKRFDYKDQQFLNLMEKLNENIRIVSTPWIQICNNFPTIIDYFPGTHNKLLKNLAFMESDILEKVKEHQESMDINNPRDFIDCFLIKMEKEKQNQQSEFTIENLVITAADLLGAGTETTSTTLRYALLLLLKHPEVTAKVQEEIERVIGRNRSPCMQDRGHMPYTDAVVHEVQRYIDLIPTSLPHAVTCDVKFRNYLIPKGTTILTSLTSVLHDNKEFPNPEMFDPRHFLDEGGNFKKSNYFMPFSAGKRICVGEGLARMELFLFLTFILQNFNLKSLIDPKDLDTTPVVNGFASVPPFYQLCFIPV
Sequence of Cytochrome P450 3A4 (Homo sapiens) (P08684 whole entry, looked up): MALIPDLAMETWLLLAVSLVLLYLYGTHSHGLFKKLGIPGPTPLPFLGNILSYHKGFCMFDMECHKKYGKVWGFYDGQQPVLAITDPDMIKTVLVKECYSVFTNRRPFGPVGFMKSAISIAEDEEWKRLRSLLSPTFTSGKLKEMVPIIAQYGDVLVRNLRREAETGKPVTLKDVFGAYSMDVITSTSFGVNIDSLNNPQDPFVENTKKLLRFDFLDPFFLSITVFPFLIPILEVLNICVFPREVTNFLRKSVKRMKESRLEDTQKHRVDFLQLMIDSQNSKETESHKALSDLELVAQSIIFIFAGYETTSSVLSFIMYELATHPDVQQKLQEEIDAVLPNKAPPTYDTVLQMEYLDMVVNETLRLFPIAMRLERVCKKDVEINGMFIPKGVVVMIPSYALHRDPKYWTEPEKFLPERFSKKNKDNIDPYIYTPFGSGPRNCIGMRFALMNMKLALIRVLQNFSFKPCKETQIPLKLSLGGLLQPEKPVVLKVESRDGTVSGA
Sequence of Cytochrome P450 3A7 (Homo sapiens) (P24462 whole entry, looked up): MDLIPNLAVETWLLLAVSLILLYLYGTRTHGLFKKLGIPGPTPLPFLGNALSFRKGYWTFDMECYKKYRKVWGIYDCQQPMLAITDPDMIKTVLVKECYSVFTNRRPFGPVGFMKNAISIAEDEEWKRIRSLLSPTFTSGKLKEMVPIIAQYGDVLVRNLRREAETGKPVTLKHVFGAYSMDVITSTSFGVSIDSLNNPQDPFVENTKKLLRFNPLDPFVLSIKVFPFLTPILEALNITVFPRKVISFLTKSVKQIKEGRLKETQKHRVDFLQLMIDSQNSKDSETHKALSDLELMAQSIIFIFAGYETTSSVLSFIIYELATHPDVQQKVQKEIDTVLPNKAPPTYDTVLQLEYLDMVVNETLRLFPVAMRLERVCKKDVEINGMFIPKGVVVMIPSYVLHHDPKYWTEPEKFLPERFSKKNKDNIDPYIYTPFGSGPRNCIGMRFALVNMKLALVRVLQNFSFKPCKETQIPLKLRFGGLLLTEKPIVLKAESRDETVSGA

NCC1(Cc2noc(=O)[nH]2)CCCCC1
not listed: [14] | [15]
inactive: all other assays above

C1CCC(SSC2CCCCC2)CC1
not listed: CYP4A11 (gene 1579) | [13] | [15]
inactive: all other assays above

CCCCCCC(=O)OCC
active: [2] 23 µM | [4] 6.44 µM | [5] 8.96 µM
not listed: CYP4A11 (gene 1579) | [7] | [13]
inactive: all other assays above

CCCCCCCCCCCCCCCC
active: [2] 50 µM
not listed: CYP4A11 (gene 1579) | [7] | [10] | [13] | [14]
inactive: all other assays above

CCCCCCOCCO
not listed: [7] | [10] | [13]
inactive: all other assays above

Cc1ccccc1Cl
not listed: [10] | [13]
inactive: all other assays above

Cc1cc(NC(=O)C(=O)O)cc(C)c1Oc1ccc(O)c2c1CCC2
active: [2] 0.00228 µM | [4] 0.00316 µM | [5] 0.618 µM | CYP4A11 (gene 1579) 0.00589 µM | [6] 13.8 µM | CYP3A5 (gene 1577) 0.0973 µM | [11] 0.0279 µM | [12] 0.229 µM | [13] 75.6 µM
inactive: [1] | [3] | CYP2C8 (gene 1558) | CYP2C9 (gene 1559) | [7] | [14] | [8] | [9]

CCc1c(C(=O)NN2CCCCC2)nn(-c2ccc(Cl)cc2Cl)c1-c1ccc(Br)cc1
inactive: [1] | [3] | [14] | [9]
active: [2] 91.8 µM | [4] 30 µM | [5] 34.6 µM | CYP2C8 (gene 1558) 23.6 µM | CYP2C9 (gene 1559) 30.4 µM | CYP2E1 (gene 1571) 22.4 µM | CYP4A11 (gene 1579) 15.9 µM | [6] 31.7 µM | [7] 32.5 µM | [8] 12.2 µM | CYP3A5 (gene 1577) 50 µM | [11] 36.2 µM | [12] 37.6 µM | [13] 31.7 µM

Cc1oc(-c2ccccc2)nc1CCOc1cccc2c1ccn2CCC(=O)O
active: [3] 50 µM | [4] 88.5 µM | [5] 83.4 µM | CYP2C8 (gene 1558) 80.5 µM | CYP2C9 (gene 1559) 77.9 µM | CYP2E1 (gene 1571) 62.6 µM | [6] 80.1 µM | [7] 79.2 µM | [8] 4.76 µM | [9] 9.92 µM | [10] 11.4 µM | [11] 87.6 µM | [15] 85.2 µM | [12] 82.3 µM | [13] 81.5 µM
inactive: [1] | [2] | [14] | CYP3A5 (gene 1577)

Nc1ccc2c(c1)C(=O)c1ccccc1C2=O
inactive: [1] | [3] | [5] | [6] | [9] | [10]
active: [2] 4.96 µM | [4] 11.3 µM | CYP2C8 (gene 1558) 3.97 µM | CYP2C9 (gene 1559) 1.04 µM | CYP4A11 (gene 1579) 29 µM | [7] 20.9 µM | [14] 6.13 µM | [8] 10.4 µM | CYP3A5 (gene 1577) 1.6 µM | [11] 13.6 µM | [12] 8.9 µM

CC(CO)OC(C)CO (stereo unspecified) (tested in a mixture with another compound)
not listed: [7]
inactive: all other assays above

COCCOCCOC
active: [1] 0.388 µM | [2] 0.95 µM | [3] 1.57 µM | [4] 0.993 µM | CYP2C8 (gene 1558) 0.712 µM
not listed: CYP4A11 (gene 1579) | [7] | [10] | [14] | [15]
inactive: all other assays above

Cc1cc(=O)[nH]c(=S)[nH]1
active: [2] 50 µM
not listed: [13] | [14] | [15]
inactive: all other assays above

C=CCOC(=O)c1ccccc1C(=O)OCC=C
not listed: CYP2E1 (gene 1571) | [14] | [15]
inactive: all other assays above
